About 5,100 (32%) of roughly 16,000 compounds were called active. Not shown: some 25% with an inconclusive outcome. The list shows a part of the results. A number with no mark means an inactive call. Calls follow the shape of the dose curve; as a rule, active = well fitted curve in the direction sought with a large enough effect; inconclusive = small, poorly fitted or top-dose-only effect, or effect the other way; inactive = no such curve, though single readings can be large or run the other way. Square brackets hold non-standard residues; d marks the D form. Peptide text beside a SMILES is read from it.
The molecules below were run against Cytochrome P450 3A4 (Homo sapiens) (UniProt P08684) (assay: Cytochrome panel assay with activity outcomes). Conditions: recombinant CYP, pro-luciferin dealkylation, luminescence, p450-cyp3a4; series mostly up to 57.1 µM.
Sequence of Cytochrome P450 3A4 (Homo sapiens) (P08684 whole entry, looked up): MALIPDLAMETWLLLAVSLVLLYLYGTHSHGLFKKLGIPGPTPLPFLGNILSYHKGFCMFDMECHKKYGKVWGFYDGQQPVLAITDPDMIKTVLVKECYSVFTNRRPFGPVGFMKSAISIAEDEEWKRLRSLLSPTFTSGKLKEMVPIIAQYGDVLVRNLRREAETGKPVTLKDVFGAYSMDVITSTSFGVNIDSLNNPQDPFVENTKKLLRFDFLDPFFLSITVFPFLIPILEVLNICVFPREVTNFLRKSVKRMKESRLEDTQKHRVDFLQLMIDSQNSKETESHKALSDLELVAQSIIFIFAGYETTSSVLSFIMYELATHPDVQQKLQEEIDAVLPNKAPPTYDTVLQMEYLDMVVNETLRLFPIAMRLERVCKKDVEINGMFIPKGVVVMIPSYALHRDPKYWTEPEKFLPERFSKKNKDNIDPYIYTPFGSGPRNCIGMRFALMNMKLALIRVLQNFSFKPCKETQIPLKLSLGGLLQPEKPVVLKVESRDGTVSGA
For `O=C(O)C(Cc1cccs1)C(=O)O`, the activity, negative = inhibition was -8.79% [at 11.4 µM].
With `Clc1ccc(CCNc2nc3ccccc3s2)cc1` the AC50 was 15.8 µM (active).
With `CCC(c1nnnn1CC1CCCO1)N(CCN1CCOCC1)Cc1cc2cc(C)ccc2[nH]c1=O` (stereo not given) the AC50 was 15.8 µM (active).
For `c1ccc(-c2n[nH]c(-c3ccccc3)c2-c2nc3ccccc3[nH]2)cc1`, the AC50 was 2.24 µM (active).
Work on `NC(N)=N/N=C\c1ccc(C2CCNCC2)cc1` yielded an activity, negative = inhibition of -4.2% [at 11.4 µM].
Work on `CCCNc1[nH]c(=O)n(C)c(=O)c1N=O` yielded an activity, negative = inhibition of -16% [at 2.29 µM].
Molecule `CN(C)CCCN1c2ccccc2C(C)(C)c2ccccc21` has an activity, negative = inhibition of -18.6% [at 11.4 µM].
With `Cn1cc(-c2nc3cnc(Oc4ccccc4)nc3n(Cc3cccs3)c2=O)c2ccccc21` the AC50 was “inactive”.
For `C=C1C(=O)C=C2CN(C(=O)c3ccccc3)[C@@](Cc3ccc(F)cc3)(C(=O)OC)[C@@H]12`, the AC50 was 7.94 µM (active).
`CC(=NCC(=O)O)c1ccccc1` was tested, and the activity, negative = inhibition was -4.83% [at 11.4 µM].
In the case of `CSc1nc(C)c2c(n1)N(c1ccc(C(C)C)cc1)CC2`, the AC50 is reported as “inactive”.
For `O=C(c1cnc(N2CCN(c3ncccn3)CC2)c2ccccc12)N1CCN(c2ccccn2)CC1`, the activity, negative = inhibition was -7.43% [at 11.4 µM].
With `c1csc(CNc2nc(-c3ccc4c(c3)OCO4)nc3ccccc23)c1` the AC50 was 1 µM (active).
`NC(N)=[N+]1CCc2ccccc2C1` was tested, and the AC50 was “inactive”.
For `OC[C@@H]1O[C@@H](n2cnc3c(NC4CCCC4)ncnc32)[C@H](O)[C@H]1O`, the AC50 was “inactive”.
With `N#Cc1c(NC(=O)C2CC(c3ccccc3Cl)=NO2)sc2c1CCC2` (stereo not given) the AC50 was 5.01 µM (active).
For `CN1CCN(c2ncc3ncc(=O)n(CCC#N)c3n2)CC1`, the AC50 was “inactive”.
`COc1ccc(-n2cnnc2)cc1` was tested, and the AC50 was “inactive”.
`O=C(NNC(=O)c1ccccc1)C(=O)N1CCCCC1` was tested, and the AC50 was “inactive”.
`CCCS(=O)(=O)N1CCCC(C(=O)NCCN(C)Cc2ccccc2)C1` (stereo not given) gave an activity, negative = inhibition of 12.8% [at 2.29 µM].
`COc1ccc(Oc2ncc3ncc(=O)n(Cc4cccs4)c3n2)cc1` was tested, and the AC50 was 3.16 µM (active).
With `CSc1ccc2nnc(-c3cccc(F)c3)n2n1` the AC50 was “inactive”.
In the case of `Cc1ccccc1NC(=O)/C(=C/c1ccccc1)c1ccccc1`, the activity, negative = inhibition is reported as 12.5% [at 11.4 µM].
With `COc1cccc(Cn2c(=O)c(-c3cccs3)nc3cnc(N4CCNCC4)nc32)c1` the AC50 was 15.8 µM (active).
`COc1ccc(C(=O)Nc2ccc(Cl)cn2)cc1Cl` was tested, and the AC50 was 28.2 µM (active).
For `Cn1c(-c2ccc3c(c2)OCO3)cc(=O)c2ccccc21`, the AC50 was 10 µM (active).
`O=C(CSCC(=O)OCn1nnc2ccccc2c1=O)Nc1ccc(Cl)cc1` was tested, and the AC50 was 22.4 µM (active).
For `NCC(=O)N[C@H](CO)C(=O)O` (H-Gly-[dS]-OH), the activity, negative = inhibition was -9.24% [at 11.4 µM].
`Cc1ccc(S(=O)(=O)N2CCN(C(=O)C3COc4ccccc4O3)CC2)cc1C` (stereo not given) was tested, and the AC50 was 11.2 µM (active).
In the case of `COc1ccc(Cc2ccccc2C(=O)O)c2ccccc12`, the activity, negative = inhibition is reported as -12.8% [at 11.4 µM].
With `CCn1nnnc1SCC(=O)NC1CCCC1` the AC50 was “inactive”.
`Cn1c(=O)n2n(c1=O)[C@H]1[C@H](O)[C@H]3O[C@@H]3/C(=N/OCc3ccccc3)[C@@H]1CC2` showed an activity, negative = inhibition of -26.2% [at 11.4 µM].
For `O=C(NCC(c1cccs1)N1CCOCC1)c1ccco1` (stereo not given), the AC50 was “inactive”.
For `O=C(Nc1ccc2nc(SCc3ccc(Cl)cc3)sc2c1)c1ccccc1C(=O)N1CCOCC1`, the AC50 was 7.94 µM (active).
In the case of `CCC(C)C(NC(=O)OCc1ccccc1)C(=O)OCN1C(=O)c2ccccc2C1=O` (stereo not given), the AC50 is reported as 7.08 µM (active).
For `O=S(=O)(c1ccccc1)N1CCC2(CCCN(Cc3nccs3)C2)CC1`, the AC50 was 3.16 µM (active).
`COc1ccc(NC(=O)N2CC3(CCN(C(=O)c4csnn4)CC3)C2)cc1` was tested, and the AC50 was “inactive”.
With `Cc1ccnc(NS(=O)(=O)c2ccc(N=[N+]=[N-])cc2)n1` the activity, negative = inhibition was 1.05% [at 11.4 µM].
In the case of `CCCCC[C@H](O)c1cccc(OCc2ccc3ccccc3n2)c1`, the AC50 is reported as 12.6 µM (active).
With `CCOC(=O)C(NC(=O)CC)(Nc1sc2c(c1C(=O)OC)CCN(C)C2)C(F)(F)F` (stereo not given) the AC50 was 12.6 µM (active).
With `O=C(OCn1ncc(Cl)c(Cl)c1=O)c1cccc(C(F)(F)F)c1` the AC50 was “inactive”.
With `COCCn1c(=O)c(C)nc2cnc(N3CCNCC3)nc21` the AC50 was “inactive”.
`CN(C)CCCNc1c(C(=O)O)cnc2c1cnn2C` was tested, and the AC50 was “inactive”.
In the case of `Cc1cccc(NS(=O)(=O)c2c(C)n[nH]c2C)c1`, the AC50 is reported as 25.1 µM (active).
In the case of `Cc1ccc(/C=N/NC(=O)Cn2nccc2C)o1`, the AC50 is reported as “inactive”.
With `CN(C)c1ccc(-c2cncnc2NCc2cccs2)cc1` the AC50 was 0.794 µM (active).
`CNNCc1ccc(C(=O)NC(C)C)cc1` showed an activity, negative = inhibition of -12.2% [at 25.6 µM].
In the case of `CC(=O)c1cccc(NC(=O)/C(=C\c2ccco2)NC(=O)c2cccs2)c1`, the AC50 is reported as 20 µM (active).
With `CN(CC(=O)Nc1ccc(F)c(F)c1)S(=O)(=O)c1cccc2nsnc12` the AC50 was 5.01 µM (active).
For `N#Cc1nc(COc2ccccc2Cl)oc1NCc1ccco1`, the AC50 was 5.01 µM (active).
With `CC(C)NC(=O)N1CCCC2(CCN(C(=O)c3ccncc3)CC2)C1` the AC50 was 15.8 µM (active).
`O=C(N/C(=C\c1cccnc1)C(=O)N1CCOCC1)c1cccc(Br)c1` was tested, and the AC50 was 1 µM (active).
With `COc1ccc(C(=O)N2CCC3(CCCN(C)C3)CC2)cc1` the AC50 was “inactive”.
With `COc1cccc(/C=N/n2nnc3c(cnn3-c3ccccc3)c2=O)c1` the AC50 was “inactive”.
`NS(=O)(=O)c1nc(S(=O)(=O)O)c2[nH]cnc2n1` was tested, and the activity, negative = inhibition was -3.98% [at 11.4 µM].
For `O=[N+]([O-])c1ccccc1/C=N/n1c(COc2ccccc2)n[nH]c1=S`, the AC50 was 5.01 µM (active).
With `CSc1ccccc1NC(=O)CSCc1ccc(C)cc1` the activity, negative = inhibition was -20% [at 11.4 µM].
With `CCOc1ncnc2c1oc1nc(CC(C)C)c3c(c12)CC(C)(C)OC3` the AC50 was “inactive”.
For `COC(=O)C1(Cc2ccccc2)C2c3cc(C(=O)N4CCCC4)n(Cc4ccc(OC(F)(F)F)cc4)c3CC2CN1C(=O)c1ccccc1` (stereo not given), the AC50 was 3.16 µM (active).
`O=C(CSc1nnc2c3ccccc3c3ccccc3c2n1)Nc1ccccc1` showed an activity, negative = inhibition of 1.75% [at 2.29 µM].
For `Cc1cnc(CNc2nc(-c3ccc(N(C)C)cc3)nc3ccccc23)cn1`, the AC50 was 5.01 µM (active).
For `CC(=O)C1=C(NC(=O)c2ccc(F)cc2)CC2C1C2(C)C` (stereo not given), the activity, negative = inhibition was 10% [at 2.29 µM].
For `O=c1c2ccccc2nc(-c2ccc(Br)cc2)n1Cc1ccccc1`, the AC50 was “inactive”.
In the case of `NCCC(=O)NCCc1cnc[nH]1`, the AC50 is reported as “inactive”.
`O=C(O)c1cc(-c2ccc(-c3ccc(-c4cc(C(=O)O)c5cc(Cl)ccc5n4)cc3)cc2)nc2ccc(Cl)cc12` was tested, and the activity, negative = inhibition was 24.9% [at 11.4 µM].

— PubChem BioAssay AID1851 (National Center for Advancing Translational Sciences (NCATS), 2009)
% is scaled to controls: 0 for no effect and ±100 for the full control effect.
